KCNQ2 pot = enhances the rat KCNQ2 potassium channel; AID 2239; B-score at 10 µM; 310,000 compounds, 0.54% hits; CHO-K1 KCNQ2, FluxOR thallium flux fluorescence; hits give high values;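 active = fluorescence ratio B-score at least 3 SD of library B-scores, with initial fluorescence B-score within 3 of them, cut at about 5.3 in these data; same plate scores as AID 2156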;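 also: B-score of peak minus minimum over baseline fluorescence ratio after K+ and Tl+ stimulus; positive B-score means potentiation of KCNQ2 with more thallium influx and brighter signal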
KCNQ2 inh = inhibitors of rat KCNQ2 potassium channel; CHO-K1 KCNQ2, FluxOR thallium flux, 20 min; hits give low values; B-score at 10 µM; O88943; 310,000 compounds, 1.1% hits;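 active = fluorescence ratio B-score at most minus 3 library SDs, with starting brightness B-score within 2 library SDs, cut at about -5.5 in these data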
* marks the source's active call; other numbers are inactive results; i = inactive; . = no result given. Compounds with a hit are over-represented: about 1.6% of the library has one in this group of screens.

SMILES | KCNQ2 pot | KCNQ2 inh
Cc1cc(OCC(=O)N2CCc3ccccc3C2)c(C)cc1Br | -6.1 | -6.1*
CCC(Sc1nc(C)cc(C)n1)C(=O)O (stereo not given) | 6.2* | i
Cc1ccccc1COC[C@H](CC(C)C)N1CCN(C(=O)c2cccc(C(F)(F)F)c2)CCC1=O | -6.9 | -6.9*
Brc1ccc(-c2noc(COc3ccc4c(c3)CCC4)n2)o1 | . | i
CCSc1ncc(/C=N/Nc2ccc(F)cc2)n1C | -8.5 | -8.5*
Cc1ccc(N/C(N)=N/c2nc(C)cc(C)n2)cc1 | 0.74 | i
Cc1oc2ccc(OCc3ccccc3Cl)cc2c1C(=O)O | 2.9 | i
CCc1ccc(N2CC(C(=O)Nc3ccc4c(c3)OCCO4)CC2=O)cc1 (stereo not given) | . | i
S=C(Nc1ccccc1)Nc1nccs1 | 6.5* | i
Cc1nnsc1S(=O)c1ccc(F)cc1 (stereo not given) | 0.41 | i
CCCCCC(=O)N/N=C/c1ccco1 | 7.2* | i
COC(=O)CC1C(=O)NCCN1C(=O)CSc1nnnn1-c1ccc(Cl)cc1 (stereo not given) | . | i
COc1ccccc1OCC(=O)N1CCCC(Nc2ccc(C)c(C)c2)C1 (stereo not given) | . | i
Cc1ccc(C(C)NC(=O)C2CCCC2)c(C)c1 (stereo not given) | 0.67 | i
O=C(CCN1CCCCO1)N1CCCC(Nc2ccc(F)cc2)C1 (stereo not given) | 0.5 | i
Cc1[nH]n2c(=O)cc(-c3ccc([N+](=O)[O-])cc3)nc2c1-c1ccccc1 | . | i
Cc1ccn2c(=O)nc(SCC(=O)NCc3ccccc3Cl)nc2c1 | . | i
CCC1(c2ccccc2)NC(=O)N(CC(=O)Nc2ccc3c(C)cc(=O)oc3c2)C1=O (stereo not given) | . | i
CN(CCOc1ccccc1)CC(=O)Nc1cccc(Br)c1 | -6.3 | -6.3*
COc1ccc(S(=O)(=O)N2CCCCCC2)cc1C(=O)N(C)Cc1ccccc1F | -5.8 | -5.8*
Cc1ccc(S(=O)(=O)N2Cc3ccccc3CC2C(=O)Nc2ccc3c(c2)OCO3)cc1 (stereo not given) | -5.6 | -5.6*
Cc1ccc(N2CN(S(=O)(=O)c3cccc([N+](=O)[O-])c3)c3nc4ccccc4nc32)cc1 | . | i
O=C(CSCc1ccccc1)N1CCN(c2cccc(C(F)(F)F)c2)CC1 | -6.5 | -6.5*
CC(=O)Nc1ccc(NC(=O)CNC(=O)c2cccc(C)c2)cc1 | 0.44 | i
O=C(CN1C(=O)NC2(CCCC2)C1=O)N1CCN(S(=O)(=O)c2ccc(Cl)c(C(F)(F)F)c2)CC1 | 2.2 | i
SMILES | KCNQ2 pot | KCNQ2 inh
COc1cc(C(=O)NC2CC(C)(C)CC(C)(C)C2)ccc1OC1CCN(C(C)=O)CC1 | . | i
Cc1ccc(NC(=O)NC2CCCc3ccccc32)cc1 (stereo not given) | -5.8 | -5.8*
CC(=O)N1CCN(S(=O)(=O)c2ccc(C)cc2)C1C (stereo not given) | 0.1 | i
Cc1cc(Cl)ccc1OC(C)C(=O)NCCc1ccc2c(c1)OCCO2 (stereo not given) | . | i
COc1ccc(C(C(=O)NC2CCCC2)N(C(=O)c2snc(-c3ccc(F)cc3)c2N)c2ccc(F)cc2)cc1 (stereo not given) | . | i
CC(NC(=O)COC(=O)COc1cccc2c1OC(C)(C)C2)c1ccccc1 (stereo not given) | . | i
Cc1ccc(C)c(NC(=S)/C(=C(\[O-])c2ccc(Cl)s2)[n+]2ccccc2)c1 | 0.75 | i
COC(=O)c1cc(NS(=O)(=O)c2ccc(NC(C)=O)cc2)ccc1Cl | . | i
O=C(O)C1(c2ccccc2)CCN(S(=O)(=O)c2cccc(Cl)c2)CC1 | . | i
COc1ccc(NC(=O)c2c[nH]n3c(=O)cc(C4CCN(C(=O)OC(C)(C)C)CC4)nc23)cc1Cl | 6.3* | i
Cc1ccc2oc(C(=O)N(C)Cc3ccon3)c(C)c2c1 | 1.3 | i
O=C(NCCCCNC(=O)c1cccnc1Cl)c1cccnc1Cl | 0.54 | i
O=C(O)CC(NC(=O)/C(=C/c1ccccc1)NC(=O)c1ccccc1)c1ccccc1 (stereo not given) | 0.06 | i
COc1ccc2nc(N3CCCCC3)c(/C=C3\SC(=S)NC3=O)cc2c1 | 11* | i
CN(C(=O)CSc1nncn1C)C1CCCN(Cc2ccccc2F)C1 (stereo not given) | 0.97 | i
COc1cc(S(=O)(=O)NC2CCCCC2C)ccc1F (stereo not given) | . | i
COc1cc(/C=C/C(=O)c2ccc3c(c2)OCO3)cc(Cl)c1O | . | i
CCN(CC)C(=O)C(Sc1nnnn1-c1ccc(O)cc1)c1ccccc1 (stereo not given) | -6.1 | -6.1*
COc1cc(NC(=S)NCCc2ccccc2)c(OC)cc1NC(=O)C(C)C | -5.8 | -5.8*
CC(C)(C)c1ccc(OCCN2CCCC2)cc1 | . | i

Bioassay records deposited in PubChem by Johns Hopkins Ion Channel Center.
